Menin-MLL FL inh – qHTS Assay for Inhibitors Targeting the Menin-MLL Interaction in MLL Related Leukemias: Competition With Fluorescein Labeled MLL-derived Peptide. Fluorescence polarization, fluorescein-MLL peptide displacement from menin. FP activity change, % at 61.4 µM. 290,000 tested, under 10 active. AID 1766, 2009; active means well fitted curve in the direction sought with a large enough effect in the polarisation, not every such curve was filed as active; inconclusive means small, poorly fitted or top-dose-only effect, or effect the other way, or a change in a side signal; inactive means no such curve, though single readings can be large or run the other way; the % refers to the polarisation
ERG Ets-DNA blk – qHTS for Small Molecule Inhibitors of the ERG Ets/DNA interaction; actives 0.028% (n = 370,000); Potency, µM (titrated, usually from 76.9 µM), hits mostly inhibitors; AID 624246, 2012; Transcriptional regulator ERG (Homo sapiens), P11308; fluorescence polarization, His-ERG Ets domain / labelled DNA; active means well fitted inhibition curve with a large enough effect in the polarisation, with a control signal flat; inconclusive means small, poorly fitted or top-dose-only effect, or effect the other way, or a change in a side signal; inactive means no such curve, though single readings can be large or run the other way; the % refers to the polarisation;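 further: polarization taken with two DNA probes labelled with fluorescein and Texas red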
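His-tagged ERG Ets domain (1 uM in the protein solution; 300mM KCl, 50mM Tris-HCl, 1mM EDTA, 1mM DTT, pH 7.5) received compound, then a probe mix of 5 nM fluorescein-DNA and 100nM Texas-615-DNA. Fluorescence polarization was read for both dyes.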
Mm-Cpn inhibitor – Inhibitors of TCP-1 ring complex (TRiC) of Methanococcus maripaludis (MmCpn): qHTS; purified Mm-Cpn ATPase, ADP Transcreener TR-FRET; AID 504842, 2011; actives 0.031% (n = 330,000); Potency, µM (series often up to 76.9 µM), most hits filed as inhibitors; further: nearly all actives have a fitted effect of over 80% in size
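ATPase read-out: TR-FRET ADP immunoassay (anti-ADP Eu cryptate vs ADP-d2), ex 320 nm, em 590/665 nm; signal drops as ADP forms. Enzyme 25 nM, ATP 10 uM, 30 min at 37°C after 10 min compound preincubation.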
CXXC DNA block – qHTS Fluorescence Polarization Assay for Inhibitors of MLL CXXC domain - DNA interaction; MLL-CXXC / FITC-HOXA9 DNA fluorescence polarization; Potency, µM (highest dose often 115 µM), usual class: inhibitors; actives 0.037% (n = 290,000); AID 2662, 2010; active means well fitted inhibition curve with a large enough effect in the polarisation, with a control signal flat, not every such curve was filed as active; inconclusive means small, poorly fitted or top-dose-only effect, or effect the other way, or a change in a side signal; inactive means no such curve, though single readings can be large or run the other way; the % refers to the polarisation
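Purified MLL-CXXC (added from a 7 uM solution) was preincubated 5 min at ambient with pinned compounds in 50 mM Tris-HCl pH 7.5, 50 mM NaCl, 1 mM DTT, 0.05% BSA. Fluorescein-labeled HOX-A9 DNA (50 nM solution) followed, 30 min, then polarization read.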
Menin MLL FP TR – qHTS Assay for Inhibitors Targeting the Menin-MLL Interaction in MLL Related Leukemias: Competition With Texas Red Labeled MLL-derived Mutant Peptide | Potency, µM (top dose mostly 61.6 µM), most hits filed as inhibitors | actives 0.23% (n = 270,000) | O00255 | Menin + Texas Red MLL mutant peptide, fluorescence polarization; active means well fitted inhibition curve with a large enough effect in the polarisation, with a control signal flat, not every such curve was filed as active; inconclusive means small, poorly fitted or top-dose-only effect, or effect the other way, or a change in a side signal; inactive means no such curve, though single readings can be large or run the other way; the % refers to the polarisation
MLL CXXC FP-Fl – qHTS Fluorescence Polarization (FP) Assay for Inhibitors of MLL CXXC domain - DNA interaction: Fluorescein FP; Potency, µM (series often up to 345 µM), hits mostly inhibitors; actives 70% (n = 200); MLL CXXC-DNA binding, fluorescein FP; shares compounds with CXXC DNA block; further: nearly all actives have a fitted effect of over 80% in size
MLL CXXC FP-TR – qHTS Fluorescence Polarization (FP) Assay for Inhibitors of MLL CXXC domain - DNA interaction: Texas Red FP. actives 40% (n = 200). MLL CXXC-DNA binding, Texas Red fluorescence polarization. shares compounds with CXXC DNA block. Potency, µM (titrated, usually from 345 µM), most hits filed as inhibitors; further: nearly all actives have a fitted effect of over 75% in size
MLL CXXC HTRF – qHTS Fluorescence Polarization (FP) Assay for Inhibitors of MLL CXXC domain - DNA interaction: HTRF Assay | shares compounds with CXXC DNA block | MLL CXXC-DNA binding, HTRF, biochemical | Potency, µM (top dose mostly 172 µM), usual class: inhibitors | actives 30% (n = 210); further: nearly all actives have a fitted effect of over 80% in size
Large screens that a line does not name were inactive (follow-up assays come after a bar, where shown); ! = repeats disagree. This is one part of a sample in which hits are shown more often than they occur. Unless noted, the call rests on the fitted dose curve; in most records, active means well fitted curve in the direction sought with a large enough effect; inconclusive means small, poorly fitted or top-dose-only effect, or another doubt; inactive means no such curve, though single readings can be large; an effect the other way counts as inactive or inconclusive.

C=CC1=C2C=C(C3CC3)N(CCCCO)C=C2C(=O)C(C)(OC(=O)c2ccco2)C1=O (stereo not drawn)	none (no result: ERG Ets-DNA blk, Mm-Cpn inhibitor, CXXC DNA block)
CC(C)Cn1c(SCC(=O)NCc2ccco2)nnc1-c1ccncc1	CXXC DNA block inconclusive | MLL CXXC FP-Fl 1.59µM | MLL CXXC FP-TR inactive | MLL CXXC HTRF inactive
Cn1c(SCC(=O)NCc2ccco2)nnc1-c1ccccc1	none
N#CC1(C#N)C(c2ccccc2)OC23CCCCC2C1(C#N)C(=N)O3 (stereo not drawn)	Menin-MLL FL inh inconclusive, ERG Ets-DNA blk inconclusive, CXXC DNA block inconclusive
COc1ccccc1NC(C)=O	none
Cc1nn(C)c(C)c1CN(C)C(=O)C1c2ccccc2Oc2ccccc21	CXXC DNA block 31.6µM | MLL CXXC FP-Fl 126µM | MLL CXXC FP-TR inconclusive | MLL CXXC HTRF inactive
Cc1nn(C)c(C)c1CN(C)C(=O)C1(C)CC1(Br)Br (stereo not drawn)	none
CCCCC/C=C\C/C=C\C/C=C\C/C=C\CCCC(=O)C(F)(F)F	none (no result: ERG Ets-DNA blk, Mm-Cpn inhibitor, CXXC DNA block)
COc1ccccc1NC(=S)NC(C)=O	CXXC DNA block inconclusive | MLL CXXC HTRF inactive
COc1cc(/C=C2/C(=O)NN(c3ccc(Cl)cc3)C2=O)cc(Br)c1O	Menin-MLL FL inh inconclusive, CXXC DNA block inconclusive, Menin MLL FP TR inconclusive
COc1ccccc1NC(=O)CCCCCN1C(=O)c2cccc([N+](=O)[O-])c2C1=O	none
CCC(=O)N1C2=C(c3ccccc3[C@@H]1CC(=O)Nc1ccc3ccccc3c1)[C@@H]1C(=O)N(c3ccccc3)C(=O)[C@@H]1[C@H](C)C2	Menin MLL FP TR inconclusive (no result: ERG Ets-DNA blk, Mm-Cpn inhibitor, CXXC DNA block)
O=C1C=C(O)c2cccc3cccc1c23	Menin-MLL FL inh inconclusive, CXXC DNA block inconclusive, Menin MLL FP TR inconclusive | MLL CXXC FP-Fl 113µM | MLL CXXC FP-TR inactive | MLL CXXC HTRF inactive
COc1ccc(C2=Nn3c(nnc3-c3cccc(OC)c3OC)SC2)c(OC)c1	Menin MLL FP TR inconclusive (no result: ERG Ets-DNA blk, Mm-Cpn inhibitor, CXXC DNA block)
Cc1nc2ccccc2oc1=O	none (no result: ERG Ets-DNA blk, Mm-Cpn inhibitor, CXXC DNA block)
CC1=C(CCC(=O)O)c2cc3nc(cc4[nH]c(cc5[nH]c(cc1n2)c(C)c5C(C)O)c(C)c4C(C)O)C(C)=C3CCC(=O)O (stereo not drawn)	Menin MLL FP TR inconclusive (no result: ERG Ets-DNA blk, Mm-Cpn inhibitor, CXXC DNA block)
O=c1c(Cl)c2oc3ccccc3nc-2c2ccccc12	Menin-MLL FL inh inconclusive, CXXC DNA block 31.6µM, Menin MLL FP TR inconclusive | MLL CXXC FP-Fl 113µM | MLL CXXC FP-TR inconclusive | MLL CXXC HTRF inactive
COc1cccc(/C=C2/C(=O)NN(c3ccc(Br)cc3)C2=O)c1O	CXXC DNA block inconclusive, Menin MLL FP TR inconclusive | MLL CXXC FP-Fl 100µM | MLL CXXC FP-TR inconclusive | MLL CXXC HTRF inactive
CCOC(=O)C(C(=O)OCC)c1cc(Br)c2noc3c2c1C(=O)c1ccccc1-3	Menin-MLL FL inh inconclusive, CXXC DNA block 31.6µM, Menin MLL FP TR inconclusive | MLL CXXC FP-Fl 10µM | MLL CXXC FP-TR 40µM | MLL CXXC HTRF inconclusive
Nc1c(S(=O)(=O)O)cc(Nc2ccc(Cl)cc2)c2c1C(=O)c1ccccc1C2=O	Menin MLL FP TR inconclusive (no result: ERG Ets-DNA blk, Mm-Cpn inhibitor, CXXC DNA block)
C#C[C@]1(OC(C)=O)CC[C@H]2[C@@H]3CCC4=C/C(=N/O)CC[C@@H]4[C@H]3CC[C@@]21CC	none (no result: ERG Ets-DNA blk, Mm-Cpn inhibitor)
CC1=NN(c2ccc(Br)cc2)C(=O)/C1=C/c1ccc(-c2ccccc2C(=O)O)o1	CXXC DNA block inconclusive, Menin MLL FP TR inconclusive | MLL CXXC FP-Fl 113µM | MLL CXXC FP-TR 89.5µM | MLL CXXC HTRF inactive
CC(=O)OCCNc1cc(N2CCN(C)CC2)c2noc3c2c1C(=O)c1ccccc1-3	Menin-MLL FL inh inconclusive, CXXC DNA block inconclusive, Menin MLL FP TR inconclusive
N#CC1(C#N)C(c2ccccc2)OC23CCCCCC2C1(C#N)C(=N)O3 (stereo not drawn)	CXXC DNA block 50.1µM | MLL CXXC FP-Fl 50.3µM | MLL CXXC FP-TR inconclusive | MLL CXXC HTRF inactive
C=Cc1c(C)c2cc3[nH]c(cc4nc(cc5nc(cc1[nH]2)C(C)=C5CCC(=O)O)C(CCC(=O)O)=C4C)c(C)c3C=C	CXXC DNA block 20µM!, Menin MLL FP TR inconclusive | MLL CXXC FP-Fl inconclusive | MLL CXXC FP-TR 44.8µM | MLL CXXC HTRF 38.5µM
COc1ccc(-c2nc3c(c4c2C[C@H](c2ccccc2)OC4)CN(S(=O)(=O)c2ccc(C#N)cc2)CC3)c(C)c1	none (no result: ERG Ets-DNA blk, Mm-Cpn inhibitor, CXXC DNA block)
COc1cc(/C=C2/C(=O)c3cccc([N+](=O)[O-])c3C2=O)c(Br)cc1O	CXXC DNA block 28.2µM, Menin MLL FP TR inconclusive | MLL CXXC FP-Fl 40µM | MLL CXXC FP-TR 79.7µM | MLL CXXC HTRF inconclusive
Nc1c(S(=O)(=O)O)cc(Nc2ccc(Nc3nc(Cl)nc(Nc4ccc(S(=O)(=O)O)cc4)n3)c(S(=O)(=O)O)c2)c2c1C(=O)c1ccccc1C2=O	CXXC DNA block 10µM, Menin MLL FP TR inconclusive (no result: ERG Ets-DNA blk, Mm-Cpn inhibitor) | MLL CXXC FP-Fl 17.9µM | MLL CXXC FP-TR 17.9µM | MLL CXXC HTRF 6.11µM
O=C(O)C1=CC(=C(c2ccc(O)c(C(=O)O)c2)c2ccc(O)c(C(=O)O)c2)C=CC1=O	Mm-Cpn inhibitor inconclusive, CXXC DNA block 10µM (no result: ERG Ets-DNA blk) | MLL CXXC FP-Fl 12.6µM | MLL CXXC FP-TR 17.9µM | MLL CXXC HTRF 2.43µM
O=C1/C(=C\c2cccnc2)CCc2ccccc21	CXXC DNA block inconclusive | MLL CXXC FP-Fl inconclusive | MLL CXXC FP-TR inactive | MLL CXXC HTRF inactive
C=CCC(C)(O)c1cccc(Br)c1 (stereo not drawn)	none (no result: ERG Ets-DNA blk, Mm-Cpn inhibitor, CXXC DNA block)

Bioassay records (PubChem BioAssay)
